The supplement of paper PMC6555819

What was measured:
Assay in all cases: PBM binding z-score (relative to random genomic background probes); higher = stronger binding; sequences stand for … in GC…GCGATTGACAGCGTAGAATGAAGG
[1] = tested on: PPARg:RXRa DBDmut IVT, anti-RXR (DBD mutation: RXRa K156A/R161A, NR concentration 270 nM, RXRa partner concentration 90 nM)
In short: (§1)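 Binding z-scores were set against random background probes. The data came from custom Agilent 4×180K protein-binding microarrays carrying double-stranded probes with 34-nt variable regions, incubated 1 h with ligand-free nuclear receptor dimers. Partner-specific antibodies detected binding, and scanned fluorescence was regression-normalized.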

[2] = tested on: PPARg:RXRa IVT, anti-PPARg (NR concentration 270 nM, RXRa partner concentration 90 nM)
In short: as §1

[3] = tested on: PPARg DBDmut:RXRa IVT, anti-PPARg (DBD mutation: PPARg1 K132A/R137A, NR concentration 270 nM, RXRa partner concentration 90 nM)
In short: as §1

[4] = tested on: PPARg DBDmut IVT, anti-PPARg (DBD mutation: PPARg1 K132A/R137A, NR concentration 270 nM)
In short: as §1

[5] = tested on: PPARg homodimer (NR concentration 180 nM)
In short: as §1

[6] = tested on: PXR:RXRa (NR concentration 270 nM, RXRa partner concentration 90 nM)
In short: as §1

[7] = tested on: PXR homodimer (NR concentration 270 nM)
In short: as §1

[8] = tested on: RARa:RXR (NR concentration 270 nM, RXRa partner concentration 90 nM)
In short: as §1

[9] = tested on: RARa homodimer (NR concentration 270 nM)
In short: as §1

[10] = tested on: RARb:RXRa (NR concentration 270 nM, RXRa partner concentration 90 nM)
In short: as §1

TGAATGCGGTTAAAGATCAGGGAACGTGGCGTCG
PBM binding z-score [1]: -0.715
PBM binding z-score [2]: 0.725
PBM binding z-score [3]: 0.416
PBM binding z-score [4]: 0.69
PBM binding z-score [5]: 0.0368
PBM binding z-score [6]: -0.493
PBM binding z-score [7]: -0.492
PBM binding z-score [8]: -0.11
PBM binding z-score [9]: -0.405
PBM binding z-score [10]: 0.315

CGTCAAAGTTCAAGTAAGGTAACGTAAAGCACGC
PBM binding z-score [1]: 0.544
PBM binding z-score [2]: 2.41
PBM binding z-score [3]: 0.93
PBM binding z-score [4]: 0.765
PBM binding z-score [5]: 3.47
PBM binding z-score [6]: 5.21
PBM binding z-score [7]: 3.9
PBM binding z-score [8]: 4.3
PBM binding z-score [9]: 1.99
PBM binding z-score [10]: 5.29

ACTATTAGTTGACACGAGGGCAACCGATAGGTTG
PBM binding z-score [1]: 0.272
PBM binding z-score [2]: 1.04
PBM binding z-score [3]: 0.784
PBM binding z-score [4]: 0.778
PBM binding z-score [5]: 0.695
PBM binding z-score [6]: 1.75
PBM binding z-score [7]: 0.634
PBM binding z-score [8]: 1.74
PBM binding z-score [9]: 0.708
PBM binding z-score [10]: 1.59

CCGACTGGAGCAAGGTTACCATAACGCACAGCCA
PBM binding z-score [1]: 1.3
PBM binding z-score [2]: 0.76
PBM binding z-score [3]: -0.802
PBM binding z-score [4]: -0.726
PBM binding z-score [5]: 0.608
PBM binding z-score [6]: 0.248
PBM binding z-score [7]: -0.0714
PBM binding z-score [8]: 0.527
PBM binding z-score [9]: -0.0817
PBM binding z-score [10]: 0.876

CGTCCAAGGTCAGAGAGCTCAGTGAATGCCGAGT
PBM binding z-score [1]: 2.67
PBM binding z-score [2]: 1.84
PBM binding z-score [3]: -0.717
PBM binding z-score [4]: -0.346
PBM binding z-score [5]: 1.67
PBM binding z-score [6]: 2.14
PBM binding z-score [7]: 0.855
PBM binding z-score [8]: 2.37
PBM binding z-score [9]: 0.367
PBM binding z-score [10]: 4.6

AGAACGAGGGCACGCTGAGTTGATAGCTGAGTAG
PBM binding z-score [1]: 4.41
PBM binding z-score [2]: 3.75
PBM binding z-score [3]: 0.643
PBM binding z-score [4]: 0.101
PBM binding z-score [5]: 0.829
PBM binding z-score [6]: 1.57
PBM binding z-score [7]: 0.136
PBM binding z-score [8]: 1
PBM binding z-score [9]: -0.945
PBM binding z-score [10]: 2.57

CCAGACAGGTGAGAGGGTAACTCAGCCTCGATTA
PBM binding z-score [1]: 0.762
PBM binding z-score [2]: 1.58
PBM binding z-score [3]: -0.651
PBM binding z-score [4]: -0.852
PBM binding z-score [5]: 0.818
PBM binding z-score [6]: -0.0811
PBM binding z-score [7]: -0.117
PBM binding z-score [8]: 0.443
PBM binding z-score [9]: 0.0595
PBM binding z-score [10]: 0.951

AGTCAAAGTTCATCTAGGTAACGTACGATATGCT
PBM binding z-score [1]: 1.04
PBM binding z-score [2]: 4.13
PBM binding z-score [3]: 1.4
PBM binding z-score [4]: 2.09
PBM binding z-score [5]: 2.4
PBM binding z-score [6]: 5.22
PBM binding z-score [7]: 6.7
PBM binding z-score [8]: 3.95
PBM binding z-score [9]: 1.06
PBM binding z-score [10]: 5.06

TGACTGAGGTTATAAGATCAGGGAACGTTGCAAA
PBM binding z-score [1]: -0.568
PBM binding z-score [2]: 0.535
PBM binding z-score [3]: -0.045
PBM binding z-score [4]: -0.27
PBM binding z-score [5]: 0.479
PBM binding z-score [6]: 0.649
PBM binding z-score [7]: -0.0741
PBM binding z-score [8]: 1.25
PBM binding z-score [9]: -0.694
PBM binding z-score [10]: 1.15

ATACCAAGGTGATCGTGAGCTCGTTGATACTAAC
PBM binding z-score [1]: 0.283
PBM binding z-score [2]: 1.08
PBM binding z-score [3]: 0.353
PBM binding z-score [4]: 0.874
PBM binding z-score [5]: 0.404
PBM binding z-score [6]: -0.0195
PBM binding z-score [7]: -0.182
PBM binding z-score [8]: 0.256
PBM binding z-score [9]: 0.0437
PBM binding z-score [10]: 0.555

CGTCAAAGTTCAACTAACGTAACGTAAAGCACGC
PBM binding z-score [1]: 0.504
PBM binding z-score [2]: 1.8
PBM binding z-score [3]: 1.16
PBM binding z-score [4]: 1.48
PBM binding z-score [5]: 3.23
PBM binding z-score [6]: 4.55
PBM binding z-score [7]: 3.33
PBM binding z-score [8]: 3.3
PBM binding z-score [9]: 1.91
PBM binding z-score [10]: 5.14

GTACCAAGGTGAATAGGTCGTTGAAGAGTAGGCG
PBM binding z-score [1]: 1.8
PBM binding z-score [2]: 2.92
PBM binding z-score [3]: 0.0444
PBM binding z-score [4]: -0.34
PBM binding z-score [5]: 1.08
PBM binding z-score [6]: 1.12
PBM binding z-score [7]: 0.219
PBM binding z-score [8]: 1.79
PBM binding z-score [9]: 0.784
PBM binding z-score [10]: 1.94

AATTACGGGTCAACGAGGTTATAGCACGCGTATA
PBM binding z-score [1]: 3.6
PBM binding z-score [2]: 5.01
PBM binding z-score [3]: 2.85
PBM binding z-score [4]: 2.31
PBM binding z-score [5]: 3.16
PBM binding z-score [6]: 5.27
PBM binding z-score [7]: 3.27
PBM binding z-score [8]: 5.49
PBM binding z-score [9]: 1.87
PBM binding z-score [10]: 4.27

TCTCGGAGGACACGAAAGGTCAGAGTTCGACATC
PBM binding z-score [1]: 1.62
PBM binding z-score [2]: 1.81
PBM binding z-score [3]: -0.309
PBM binding z-score [4]: -0.696
PBM binding z-score [5]: 3.27
PBM binding z-score [6]: 4.98
PBM binding z-score [7]: 3
PBM binding z-score [8]: 5.55
PBM binding z-score [9]: 1.69
PBM binding z-score [10]: 4.16

CCGACTGGGGCATAAGGTTACGATAAGCCAGCCC
PBM binding z-score [1]: 2.87
PBM binding z-score [2]: 3.37
PBM binding z-score [3]: -0.323
PBM binding z-score [4]: -1.04
PBM binding z-score [5]: 1.02
PBM binding z-score [6]: 0.614
PBM binding z-score [7]: -0.423
PBM binding z-score [8]: 1.66
PBM binding z-score [9]: -0.594
PBM binding z-score [10]: 1.77

TCTAGTTTGTCACGGAGGTCACACACGACGGGTA
PBM binding z-score [1]: 1.88
PBM binding z-score [2]: 3.07
PBM binding z-score [3]: 0.895
PBM binding z-score [4]: 1.64
PBM binding z-score [5]: 2.96
PBM binding z-score [6]: 4.44
PBM binding z-score [7]: 1.91
PBM binding z-score [8]: 4.55
PBM binding z-score [9]: 1.86
PBM binding z-score [10]: 3.54

TGTATTAGTTGAAGGGCAACCGACGAGTCCGTTT
PBM binding z-score [1]: 0.404
PBM binding z-score [2]: 0.87
PBM binding z-score [3]: 0.403
PBM binding z-score [4]: 1.05
PBM binding z-score [5]: 1.27
PBM binding z-score [6]: 0.63
PBM binding z-score [7]: 0.962
PBM binding z-score [8]: 0.3
PBM binding z-score [9]: 0.995
PBM binding z-score [10]: 1.5

TAGGCTAGGTCATTCAGGGGCCAGTATAGAAAGC
PBM binding z-score [1]: 2.09
PBM binding z-score [2]: 3.13
PBM binding z-score [3]: 1.07
PBM binding z-score [4]: 0.104
PBM binding z-score [5]: 3.69
PBM binding z-score [6]: 2.64
PBM binding z-score [7]: 0.0687
PBM binding z-score [8]: 3.93
PBM binding z-score [9]: 0.404
PBM binding z-score [10]: 4.12

GCGACTGGGGCAAAGCAGGTTCCCATAAGGTTGG
PBM binding z-score [1]: 3.87
PBM binding z-score [2]: 2.9
PBM binding z-score [3]: -1.3
PBM binding z-score [4]: -1.28
PBM binding z-score [5]: -0.328
PBM binding z-score [6]: -0.524
PBM binding z-score [7]: -0.517
PBM binding z-score [8]: -0.168
PBM binding z-score [9]: -1.06
PBM binding z-score [10]: 0.44

ATATGTAGGTTATCGGGTCCTTCAGTTTGCGCAT
PBM binding z-score [1]: 6.92
PBM binding z-score [2]: 6.98
PBM binding z-score [3]: 2.02
PBM binding z-score [4]: 2.6
PBM binding z-score [5]: 1.69
PBM binding z-score [6]: 0.963
PBM binding z-score [7]: 0.468
PBM binding z-score [8]: 0.74
PBM binding z-score [9]: 0.677
PBM binding z-score [10]: 0.829

CGTCCAAGGTCAAGGTTAGTGAAAGAGACTCGAA
PBM binding z-score [1]: 3.18
PBM binding z-score [2]: 3.79
PBM binding z-score [3]: 0.923
PBM binding z-score [4]: 0.146
PBM binding z-score [5]: 2.5
PBM binding z-score [6]: 3.81
PBM binding z-score [7]: 0.691
PBM binding z-score [8]: 4.34
PBM binding z-score [9]: 0.992
PBM binding z-score [10]: 5.07

CGAACTAGGTCATTGACAGGCCAGTGAATAGTAA
PBM binding z-score [1]: 8.3
PBM binding z-score [2]: 7.98
PBM binding z-score [3]: 0.866
PBM binding z-score [4]: 1.34
PBM binding z-score [5]: 1.29
PBM binding z-score [6]: 1.34
PBM binding z-score [7]: -0.173
PBM binding z-score [8]: 2.06
PBM binding z-score [9]: -0.0851
PBM binding z-score [10]: 3.64

TCTTGTAGATCAAGAAGGTTAAGAAAGCCTGAGT
PBM binding z-score [1]: 1.65
PBM binding z-score [2]: 0.53
PBM binding z-score [3]: -0.357
PBM binding z-score [4]: 0.523
PBM binding z-score [5]: 0.323
PBM binding z-score [6]: 0.858
PBM binding z-score [7]: 0.332
PBM binding z-score [8]: 0.941
PBM binding z-score [9]: 0.353
PBM binding z-score [10]: 0.732
